Experimental findings from the supplement of paper PMC6555819 are described below.

The assay has as its system PPARg DBDmut IVT, anti-PPARg (DBD mutation: PPARg1 K132A/R137A, NR concentration 270 nM). As to the kind of experiment: PBM binding z-score (relative to random genomic background probes); higher = stronger binding; sequences stand for … in GC…GCGATTGACAGCGTAGAATGAAGG
The gist of the method: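 Custom Agilent 4×180K protein-binding microarrays carried double-stranded probes, each with a 34-nt variable region. These regions held direct-repeat seeds, single-nucleotide variants, half-site ablations and random human genomic background sequences. Ligand-free nuclear receptor dimers were incubated on the arrays for 1 h, antibodies against each partner (one per run) detected binding, and scanned fluorescence was regression-normalized. Binding z-scores take the random background probes as reference.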
Take AGAACGAGGGCACGCTGAGTTCATAGCAGAGTAG: the PBM binding z-score was -0.0454.
Regarding GATACAGGGTCAGCTAGAGGACAGAGTATGGAAA, the PBM binding z-score was found to be 0.147.
AGTCAAAGTTCATCTAGGTAACGTAGGATATGCT came in with a PBM binding z-score of 1.26.
The sequence GGAACGAGGACAAGTTGATAGCAGAGTTTGATGG returned a PBM binding z-score of -0.565.
Next, GCTGCTAGGTCTGGTTGGTCAGCTAACGGGTACG: -0.941; AGAATGAGGTAATACGTAGATCAGGGAAGAAAGT: 0.684.
Next, AGAACGAGGGCACGCTGAGTTGATGGCAGAGTAG: -0.669.
Regarding TCACGGAGGACACGAAAGGTCAGAGCTCGACATC, the PBM binding z-score is -0.261.
As for TCTTGTAGATAAGCAGGTTAAGAAAGCTGGCCAA, the figure is -0.186; as for CCTAGTTGGTCAGGAGGTTACACACCGGATATGA, 0.527; as for TCTGCTAGGTCAGTTGGTCAGCCAACGAGCTGCC, 0.334.
As for CATCCAAGGTCAGAGAGGTCAGTGAATGCCGAGT, the figure is -0.591; as for TCAAGCAGGCCAGAGGGTCACTCAAGAGGTACGG, -1.55.
As for AATACAGGGTCACTAGGCGAGAGTAGGTACGAAT, the figure is 0.921; as for CCTACTTGGTCAGGAGGTCACACACCGGATATGA, 0.0151; as for GGAACGAGGGCAAAGATGATAGCATCTGTCGACG, 0.0962.
CCTACAGGGCCACGAAAGGTCATTGATTCAGTGA registered a PBM binding z-score of -0.41.
Sequence TTACCAAGGTGTAGGTCGTTGATCCCTCTGTAGA returned a PBM binding z-score of 0.0644.
Next, CGAACTACGTCAGAACAGGACAGTGAAGGATGAT: 0.733.
CCTACTGGGCCACGGAAGGTCATTGATTCAGTGA yielded a PBM binding z-score of -0.824.
The sequence CCTAGTTGGTCAAGAGGTCACACACCGGATATGA registered a PBM binding z-score of 0.00136.
Sequence TCTTGTAGATTAACAGGAGGTTAAGAAAGATCGA had a PBM binding z-score of 0.403.
CGTCCAAGGTCAAAGGTCGGTGAAGAGATGACGG showed a PBM binding z-score of -0.0129.
Turning to GCTGCTAGGTCAGATTGGTCAGCTAACGGGTACG, the PBM binding z-score was -0.686.
Next, TCTAGTAGATCAACAGGAGGTTAAGAAAGATCGA: -0.146; ACTATTAGTTGACTTAGGCCAACCGATACGACGC: 1.22.
Consider TATACAGGGTCATAGGCCAGAGTACGAATGTCGA, for which the PBM binding z-score came out at 2.28.
The sequence GCTCGGATGACAAGGTCAGAGCTTTGTCCGTAGA returned a PBM binding z-score of -1.25.
The sequence CGTCCAAGGTCAATGCTAGGTCGGTGAAAGCATT registered a PBM binding z-score of -0.78.
As for TCTATTAGTTGACTAGGGCAACCGAAACAGCGGA, the PBM binding z-score is 0.987.
Next, TTGCCAAGGTGAAGGTCGTTGATCCCTCTGTAGA: -0.656; TCTCGGAGGACACGATGGTCAGAGCTTTCCAGAG: -0.992; TCTATTAGTTGATTAGGGCAACTGAAACAGCGGA: 0.725.
With TCTTGTAGATGAAAGGTTAAGAAAGCCGAAGCCT, the PBM binding z-score is 0.195.
With TCAGACATGTGAAGGTAACTCAGGTACGCAGTCG, the PBM binding z-score turned out to be 0.0128.
Consider ATATGTAGGTTAATGGTCATTCAGGTTGGTTCGC, for which the PBM binding z-score is 3.57.
Next, ACTATTAGTTGAGACAAGGGCAACCGATAGGTTG: 0.362; GCTGCTAGGTCCACTGATGGTCAGCTAAAGCTCG: -1.02.
TTACCAAGGTGAAGGTCCTTGATCCCTCTGTAGA had a PBM binding z-score of -0.0809.
In turn, CAAACTAGGTCACGAAAGGTCAATGTCGAATGAC gave a PBM binding z-score of 3.62.
